Source: PubChem BioAssay (several laboratories)
The list is not random: actives were taken first. Their share in the collection is about 5.9%.
ABHD5-PLIN5 inh = ABHD5-PLIN5 protein interaction inhibition; AID 602281; Q00G26+Q8WTS1; inhibition, % at 4 µM; 360,000 tested, 0.78% active; Split G. princeps luciferase complementation, luminescence, 4 h;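 active = inhibition above the mean inhibition across every tested compound plus 3 SD, cut at about 22% in these data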;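 also: 0% = DMSO only wells and the 100% control is not disclosed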
LANA-H2A inh = blocks KSHV LANA binding to histone H2A/H2B; Q9QR71; cell-free LANA-H2A/H2B peptide, fluorescence polarization; inhibition, % (no concentration beside the values); 320,000 tested, 0.6% active; AID 2629; in the data active = inhibition mostly above about 10%, no sharp cut-off; inactive = mostly below about 6.7%
PRMT1 FP inh = PRMT1 (human) inhibition, primary screen; inhibition, % at 2.79 µM; recombinant PRMT1, activity-based probe fluorescence polarization; 370,000 tested, 1.3% active;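 active = inhibition above about 21% made by adding two undisclosed values, limit read from the data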
Target sequence (Q99873 whole entry, looked up): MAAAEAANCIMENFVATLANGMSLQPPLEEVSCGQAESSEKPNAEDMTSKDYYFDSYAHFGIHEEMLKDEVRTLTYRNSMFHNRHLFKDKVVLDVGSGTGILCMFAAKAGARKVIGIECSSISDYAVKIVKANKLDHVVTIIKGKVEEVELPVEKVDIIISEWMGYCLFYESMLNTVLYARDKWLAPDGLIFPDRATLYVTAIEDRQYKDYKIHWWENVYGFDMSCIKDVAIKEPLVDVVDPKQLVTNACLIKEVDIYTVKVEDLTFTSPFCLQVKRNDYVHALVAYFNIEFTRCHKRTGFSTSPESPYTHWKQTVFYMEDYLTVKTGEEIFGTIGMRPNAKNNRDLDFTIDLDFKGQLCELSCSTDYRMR
ALR inh = human ALR oxidase inhibition via reduced H2O2; purified ALR, DTT oxidation, H2O2 HRP-luminol luminescence; 290,000 tested, 3.8% active; inhibition, % (test concentration not listed); P55789;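 active = mean replicate inhibition above about 79%, with every replicate also reaching it, limit read from the data; inconclusive = only one of the two criteria met; inactive = mean below limit and not every replicate reaching it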
Target sequence (P55789 whole entry, looked up): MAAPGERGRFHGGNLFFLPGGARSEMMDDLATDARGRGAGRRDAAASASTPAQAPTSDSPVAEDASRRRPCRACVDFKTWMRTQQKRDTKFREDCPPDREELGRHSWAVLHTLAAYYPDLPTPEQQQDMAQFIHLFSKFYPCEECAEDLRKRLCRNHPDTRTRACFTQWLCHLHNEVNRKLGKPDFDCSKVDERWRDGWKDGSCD
Rtt109 Vps75 = blocks Candida albicans Rtt109/Vps75 acetyltransferase activity; inhibition, % at 34.9 µM; 330,000 tested, 0.16% active; AID 540336; purified Rtt109/Vps75, ThioGlo CoA-SH fluorescence, 4 h;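 active = inhibition of at least 50% in every replicate; inconclusive = best replicate reaches 50% inhibition but some replicates fall short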
rCAG binder = binds r(CAG) RNA repeats; inhibition, % at 3 µM; r(CAG) RNA repeat, TO-PRO-1 dye displacement fluorescence; 370,000 tested, 1.3% active; AID 651821;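 active = inhibition above the plate cutoff, the mean of all test compounds on that plate plus 3 SD, cut at about 35% in these data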;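 also: 0% = DMSO alone and 100% = 100 µM mitoxantrone as full dye displacement; higher means more dye released from RNA so lower well fluorescence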
PRMT1 confirm = confirmation of human PRMT1 inhibitors; shares compounds with PRMT1 FP inh; recombinant His-PRMT1, activity-based probe fluorescence polarization; inhibition, % at 2.79 µM; 3,300 tested, 42% active;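 active = mean inhibition across replicates above the hit cutoff derived for the earlier primary screen, cut at about 22% in these data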
An asterisk follows results filed as active; i = inactive; ? = inconclusive; · = no result shown; + = active, no number; ! = repeats disagree.

SMILES	ABHD5-PLIN5 inh	LANA-H2A inh	PRMT1 FP inh	ALR inh	Rtt109 Vps75	rCAG binder	PRMT1 confirm
COCCCNC(=O)C[C@H]1C[C@@]2(C(=O)OC)C(=C[C@H](COCc3ccccc3)O[C@@H]2C)N(Cc2ccco2)C1=O	·	·	9	·	·	3	·
N#CCC(=O)N/N=C\c1ccccc1OC/C=C/c1ccccc1	1	13	-2	-1	2	11	·
Fc1ccc(CSc2ccc(-c3ccco3)nn2)cc1	4	0	54*	98*	33	21	-1
CCCCn1c(N)c(N(Cc2ccccc2OC)C(=O)C(C)Oc2cccc(Cl)c2)c(=O)[nH]c1=O (stereo not drawn)	-3	·	4	·	·	6	·
COc1ccc(CCN2C(=O)CC(NCCc3ccc(S(N)(=O)=O)cc3)C2=O)cc1OC (stereo not drawn)	2	-1	42*	-6	-9	-6	1
CCN1C(=O)[C@H]2[C@H]3CN=C(SCC(=O)c4ccccc4)N3[C@@](CC)(C(=O)OC)[C@H]2C1=O	-21	·	69*	·	10	3	44*
O=C1CC(NCc2ccc3c(c2)OCO3)C(=O)N1Cc1ccc2c(c1)OCO2 (stereo not drawn)	6	0	56*	-8	2	-2	0
C=C(C)c1cccc(C(C)(C)NC(=O)Nc2ccc(OC)nc2)c1	-3	5	25*	-1	-5	-3	5
COc1ccc(C(=O)NN2C(=O)C3C4C=CC(O4)C3C2=O)cc1 (stereo not drawn)	8	2	49*	0	9	2	11
O=[N+]([O-])c1cc(-c2ccc(/C=N/c3nc4ccccn4c3-c3ccco3)o2)ccc1Cl	12	6	41*	·	5	11	1
O=C(O)c1ccccc1SC1CC(=O)N(C2CCCCC2)C1=O (stereo not drawn)	-2	3	·	4	-5	·	·
O=C(NCCCN1CCOCC1)c1ccccc1N1C(=O)[C@@H]2Cc3c([nH]c4ccccc34)C(c3ccccc3)N2C1=O (stereo partly drawn)	5	·	-1	·	·	4	·
O=[N+]([O-])c1ccc(C[n+]2cccc3c4ccccc4ccc32)cc1	1	0	-7	-26	-19	4	·
[O-][N+](=Cc1ccccc1)CC1(O)CCCCC1	-3	·	-3	·	·	0	·
COC(=O)[C@@]12C[C@@H](CC(=O)NCc3ccc(C)o3)C(=O)N(Cc3ccc4c(c3)OCO4)C1=CCC(C)(C)C2	10	·	7	·	·	3	·
COc1cc(C2NC(=O)CS2)cc(OC)c1OC (stereo not drawn)	0	9	0	·	-7	1	·
COC(=O)c1cc(C(=O)OC)cc(N2C(=O)CC(Sc3nc(C)cc(C)n3)C2=O)c1 (stereo not drawn)	-4	-5	5	-4	-1	1	·
O=C(COC(=O)c1ccc2ncsc2c1)Nc1cccc(Cl)c1	3	-3	33*	-24	-3	4	2
O=C(CSc1ccc(-c2ccco2)nn1)NCc1ccc(F)cc1	7	2	9	5	3	2	·
O=C(O)c1ccccc1SC1CC(=O)N(c2ccccc2)C1=O (stereo not drawn)	14	5	66*	6	18	-2	23*
O=C(CSc1cn[nH]n1)Nc1cccc(C(=O)O)c1	-14	2	72*	·	81*	2	90*
O=[N+]([O-])c1cccc(S(=O)(=O)N2CCCCC2)c1	6	1	0	-10	0	1	·
COc1ccc(S(=O)(=O)N2CCN(C(=O)[C@@H]3CCCN3C(=O)c3cccs3)CC2)cc1	-7	·	1	·	·	-2	·
Nc1[nH]c(C(=O)c2ccccc2)c(-c2cccc3ccccc23)c1C(=O)NCc1ccc(Cl)cc1Cl	·	·	-1	·	·	10	·
Cn1nnnc1SCC1=C(C(=O)O)N2C(=O)C(NC(=O)C3CC3c3ccccc3)C2SC1 (stereo not drawn)	10	2	28*	-1	7	11	13
SMILES	ABHD5-PLIN5 inh	LANA-H2A inh	PRMT1 FP inh	ALR inh	Rtt109 Vps75	rCAG binder	PRMT1 confirm
O=C(CSc1oc(-c2ccco2)nc1S(=O)(=O)c1ccc(F)cc1)NCC1CCCO1 (stereo not drawn)	7	12	45*	2	-1	22	7
CCCCN(C=O)c1c(CC)nc2c(OCCOc3ccc(F)cc3)cccn12	2	·	-4	·	·	-3	·
CCCCCCCCN1C(=O)[C@@H](CC(=O)N2CCCCC2)C[C@@]2(C(=O)OC)C1=C[C@H](COCc1ccccc1)O[C@@H]2C	·	·	-2	·	·	1	·
Cc1ccc(-c2csc3n[nH]c(=S)n23)cc1	-14	-1	61*	98*	-9	3	7
C[C@]12Cc3ccccc3C1CC1=N[C@@H](c3ccc(C(F)(F)F)cc3)O[C@@]13C[C@@H]2C(=O)N3C1CCN(Cc2ccccc2)CC1 (stereo partly drawn)	·	·	5	·	·	4	·
OC1(C#Cc2c(-c3ccsc3)sc3ccccc23)CCCCC1	·	·	-2	·	·	6	·
CCCCn1nnnc1C(c1cc2ccccc2o1)N1CCN(c2ncccc2C#N)CC1 (stereo not drawn)	3	·	-2	·	·	5	·
FC(F)Sc1ccc(Nc2ncnc3nc[nH]c23)cc1	-8	4	35*	5	4	8	20
Cc1cc(=S)nc(-c2ccccn2)[nH]1	-1	2	33*	13	-1	-4	12
O=C(C1=C(O)C(=O)N(c2nccs2)C1c1ccccc1)c1cc2ccccc2o1 (stereo not drawn)	1	-2	92*	96*	?	-49	132*
COc1ccc(NC(=O)CC2SC(=O)NC2=O)cc1 (stereo not drawn)	-22	-6	53*	12	-1	14	66*
CCOC(=O)c1[nH]c2ccccc2c1NC(=O)c1cc(OC)c(OC)c(OC)c1	5	10	-2	-3	-15	-3	·
COc1ccc(N=Nc2nc3ccc(Br)cc3n2C)cc1	5	88*	133*	-44	4	-283	7
Cc1ccc(N(C(=O)c2snc(C(N)=O)c2N)C(CC(C)C)C(=O)NC2CCCC2)cc1 (stereo not drawn)	-2	0	2	2	5	-3	·
CCOc1ccc(NC(=O)CSc2nnc(-c3ccccc3)n2N)cc1	0	3	0	-3	4	0	·
COc1ccc(OC)c(-n2c(=S)[nH]c3c(sc(=S)n3-c3ccccc3C)c2=O)c1	-6	·	48*	-3	-3	6	3
Fc1ccccc1Cn1ccc2ccc(-c3ccc4ccn(Cc5ccccc5)c4c3)cc21	·	·	1	·	·	8	·
CCC(CC)c1nnc(NC(=O)COc2ccc3c(c2)OCO3)s1	3	2	42*	-65	-1	3	-1
O=C(CN1CC[n+]2c(-c3cccs3)csc21)c1ccc(-c2ccccc2)cc1	8	-1	32*	51	-2	1	40*
COC(=O)Nc1ccc(SCC(=O)c2ccc(Cl)cc2)cc1	-25	3	69*	·	26	2	55*
